Measurements reported in PubChem BioAssay (NCI).
This is part of a sample that, as a whole, favours compounds with a hit. Of some 83,000 tested, about 20% had one in any assay.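 Activity criterion: percent growth below 10, measured after cells in 96-well plates were exposed to a single compound concentration for 48 hours.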 Unmarked numbers belong to inactive results. Active and inactive are the calls of the source.

What was measured:
Test in all cases: NCI-60 one-dose screen, 48 h (100 = growth as untreated, 0 = no growth, -100 = all killed)
Settings in all cases: 10 µM unless noted
[1] = test system: HCT-15 colon
[2] = test system: HT29 colon
[3] = test system: SNB-75 CNS
[4] = test system: SNB-19 CNS
[5] = test system: U251 CNS
[6] = test system: PC-3 prostate
[7] = test system: SK-MEL-5 melanoma
[8] = test system: UACC-62 melanoma
[9] = test system: LOX IMVI melanoma
[10] = test system: SK-MEL-28 melanoma
[11] = test system: SK-MEL-2 melanoma
[12] = test system: EKVX NSCLC
[13] = test system: SN12C renal
[14] = test system: UO-31 renal
[15] = test system: TK-10 renal
[16] = test system: ACHN renal
[17] = test system: CAKI-1 renal
[18] = test system: A498 renal
[19] = test system: CCRF-CEM leukemia
[20] = test system: MOLT-4 leukemia

SMILES	growth [1] [%]	growth [2]	growth [3]	growth [4]	growth [5]	growth [6]	growth [7]	growth [8]	growth [9]	growth [10]	growth [11]	growth [12]	growth [13]	growth [14]	growth [15]	growth [16]	growth [17]	growth [18]	growth [19]	growth [20]
CC[C@H](C)[C@@H]1NC(=O)[C@H](Cc2ccc(O)cc2)N(C)C(=O)[C@H](Cc2ccccc2)NC(=O)CN(C)C(=O)[C@@H]2CCCN2C(=O)[C@@H](Cc2ccccc2)N(C)C(=O)[C@H](CC(C)C)NC1=O	41.5	4.78% (active)	-11.6% (active)	-8.3% (active)	6.02% (active)	2.42% (active)	-67.2% (active)	-28.8% (active)	-18.6% (active)	-43.8% (active)	-50.4% (active)	-3.63% (active)	-13.7% (active)	44.4%	6.34% (active)	4.52% (active)	11.4%	-3.73% (active)	-7.96% (active)	2.71% (active)
COc1cc(C2CC(c3cccc(Nc4ccncc4)c3)=NN2C(C)=O)cc(OC)c1OC (centres undefined)	98	78.5%	67.4%	93%	91.5%	84.2%	89.9%	93.9%	85.3%	96.6%	99.1%	87.5%	94%	89.1%	97.7%	99.5%	78.9%	94.1%	92.7%	84.4%
COc1ccc(NC(=O)c2sc3nc(C)c(C(=O)c4ccc(OC)cc4)cc3c2N)cc1	35.8	7.92% (active)	21.2%	65.2%	39.7%	56.4%	35.1%	46.1%	54.2%	64.9%	23%	68.5%	63.8%	45.5%	55%	82.8%	42.6%	-3.91% (active)	36%	27.5%
c1ccc(CCSc2ncnc3nc[nH]c23)cc1	98.2	90.6%	98.7%	84.8%	91.1%	82.8%	85.1%	76.9%	80.5%	103%	53.6%	73.4%	86.5%	84.4%	122%	90.7%	86.7%	86.3%	92.6%	92.4%
COc1ccc2c(c1)OC1=C(C(=O)OC1)C2c1cc(OC)c(OC)c(OC)c1 (centres undefined)	19	6.93% (active)	41.1%	33.8%	21.6%	28.1%	16.1%	42.3%	50.8%	53.5%	27.3%	50.7%	47.7%	51.5%	67.4%	48.8%	55.6%	-1.39% (active)	13.8%	20.4%
CCC(C)C(N)C(=O)NNc1n[nH]c(=S)n1N (centres undefined)	103	107%	99.6%	97.7%	101%	100%	100%	101%	101%	107%	102%	95.5%	99.2%	85.3%	104%	101%	91%	93.8%	99.7%	101%
COc1cc2nc(Cc3ccc(C)cc3)[nH]c(=O)c2cc1OC	104	107%	95.6%	97.9%	117%	101%	109%	95.1%	105%	96.6%	123%	109%	99.6%	97.5%	292%	110%	129%	90.6%	1.89% (active)	95%
COc1cc2nc(-c3ccc(-c4nn[nH]n4)cc3)[nH]c(=O)c2cc1OC	106	110%	106%	94.3%	105%	131%	102%	105%	97.3%	128%	122%	108%	140%	86.3%	246%	111%	-1.66% (active)	147%	114%	95.5%
O=C(Nc1sc2c(c1C(=O)O)CCCC2)c1cccc(C(F)(F)F)c1	89.3	97.7%	104%	100%	88.3%	90.8%	81.2%	77.5%	102%	94.4%	98.6%	93.7%	95.6%	85.8%	105%	87.9%	91.1%	95.2%	85.3%	96.9%
O=c1[nH]nc(-c2ccc(Cl)cc2)cc1Cc1cccc([N+](=O)[O-])c1	105	116%	110%	88.5%	92.1%	91.1%	79.3%	74.3%	93.5%	109%	174%	39.8%	89.1%	71.7%	147%	98.3%	80.8%	106%	-7.68% (active)	5.84% (active)
Nc1nc(N)nc(NCc2ccccc2)n1	97.6	101%	96.5%	107%	105%	105%	103%	101%	101%	106%	112%	99.3%	98.4%	91.1%	95.8%	106%	99.7%	105%	109%	95.4%
COc1ccc(Cl)cc1NC(=O)c1c(NC(=O)C(F)(F)C(F)(F)F)sc2c1CCCCC2	14.9	3.87% (active)	-9.76% (active)	14.5%	7.27% (active)	5.18% (active)	-58.3% (active)	6.99% (active)	17.6%	23.3%	-30% (active)	-5.45% (active)	5.95% (active)	1.55% (active)	10.7%	1.54% (active)	-13.6% (active)	-45.1% (active)		8.91% (active)
COc1cc(C2CC(c3cccc(Nc4ccncc4)c3)=NN2c2ccccc2)cc(OC)c1OC (centres undefined)	28.2	1.04% (active)	44.2%	68.1%	19.7%	30.2%	-52.5% (active)	96.2%	33.8%	5.22% (active)	83.1%	71.2%	62.5%	53.3%	82.8%	65.6%	43.6%	74.9%	6.7% (active)	1.73% (active)
CC1(c2ccccc2)NC(=O)N(CC(=O)Nc2cccc(I)c2)C1=O (centres undefined)	92.9	95.9%	66.8%	84.7%	88.7%	67.9%	31.1%	74%	93.8%	93%	77.5%	106%	96.9%	69.8%	96.1%	91.4%	72.9%	70.5%	88.5%	85.3%
